According to ChEMBL document CHEMBL3988442, “University of Dundee, Small-Polar-MMV Screening Library” (2021):

target: AMP-activated protein kinase, AMPK (Homo sapiens) (UniProt P54646+O43741+P54619+Q9UGJ0+Q9Y478+Q13131+Q9UGI9); test: AMP-dependent Kinase enzyme assay. An in vitro enzyme assay that detects ADP turnover that is directly proportional to AMPK activity. This uses naive AMPK that is activated during the assay with MK-8722; assay type: functional; parameters: scale not given: direction of the effect not stated beside the values; conditions: 30 µM

Compound | Percent Effect
CCS(=O)(=O)N1C[C@H]2CCC[C@@]2(COc2ccccn2)C1 | -6.57%
Cc1ccc(CNCCOc2ccc(S(C)(=O)=O)cc2)cc1 | 4.35%
Cn1nnc2cc(C(=O)N3CCCC3Cc3ccccc3)ccc21 (centres undefined) | 2.56%
Cn1cnnc1C1CCCN(C(=O)NCCOc2ccccc2)C1 (centres undefined) | 1.73%
Cc1ccc(-c2cccc(-c3ccn(CCN4CCCC4)n3)c2)nn1 | -1.02%
c1coc(-c2nnc(CN3CCCC(CN4CCCCCC4)C3)o2)c1 (centres undefined) | 0.651%
OC(CN1CCN(Cc2ccc(F)cc2)CC1)C1CC1 (centres undefined) | -8.34%
CCCNC(=O)c1ccc(NC(=O)c2cccc(OCC)c2)cc1 | 0.466%
Cc1cc(CN2CCOC(CN(C)c3cccnn3)C2)no1 (centres undefined) | 18.6%
Cc1noc(C)c1CN1CCN(C(=O)Cn2cncn2)CC1 | -0.877%
CC(C)(C)C(=O)N1CCC(c2nc(O)cc(-c3ccccn3)n2)CC1 | 8.91%
COc1cc(CNCc2ccc(C(C)O)cc2)cc2c1OCO2 (centres undefined) | 2.1%
c1cnc(-c2nc(CNCCn3cccn3)cs2)nc1 | 7.92%
O=C(NCCNc1ccccn1)N1CCSCC1 | 23.3%
O=C(CS(=O)(=O)c1ccccc1Cl)NC1CCCCNC1=O (centres undefined) | -4.35%
N#CC1(C(=O)NCCCNc2ccc(C(F)(F)F)cn2)CCCC1 | 6.89%
O=C1CCc2cc(-c3csc(CCN4CCCC4=O)n3)ccc2N1 | 4.11%
CCn1c(C(=O)N2CCN(C(=O)COC)CC2)cc2ccccc21 | -4.96%
CC(O)CC(C)(C)CNC(=O)NCc1cccc(-n2ccnc2)c1 (centres undefined) | -1.99%
CCS(=O)(=O)NCCNC(=O)c1cc(Cl)c2c(c1)OCCCO2 | -7.22%

Compound | Percent Effect
COc1c(CNCc2ccnc(N3CCCC3)c2)c(C)nn1C | -1.28%
C[C@H]1C[C@@H]2CCN(C(=O)c3ccncn3)C[C@H]2O1 | -1.04%
CCNC(=O)NC(=O)CSC(C)c1ccccc1F (centres undefined) | -7.52%
CN(Cc1ccsc1)C(=O)Nc1ccc(S(C)(=O)=O)nc1 | -11.6%
Cc1cc(F)ccc1OC1(C(=O)O)CCN(Cc2ccncc2)CC1 | -6.71%
COc1cc(NC(=O)Cn2ccc3sc(C)cc3c2=O)cc(OC)c1 | 8.38%
O=C(CCCc1nnc(-c2ccccc2)o1)N1CCN(CCO)CC1 | -13.1%
CNc1cc2c(nn1)CCN(C(=O)c1ccoc1)C2 | 7.77%
O=C1NC2(CCN(C(=O)c3ccccc3)CC2)CC1c1cccnc1 (centres undefined) | -3.55%
CNC(=O)[C@H]1C[C@@H]2CN(S(=O)(=O)c3ccccc3)C[C@@H]2N1C(C)=O | 3.54%
CC(=O)NCC(=O)N1Cc2nccn2CC(Cn2cccn2)C1 (centres undefined) | 5.56%
CCc1cnc2c(c1NCc1ccncc1)c(=O)n(C)c(=O)n2C | -0.992%
CCn1cnnc1C1CCN(C(=O)COCCc2ccccc2)CC1 | 0.519%
Cc1nc(C2CCCN(C(=O)CCCn3ccnc3C)C2)no1 (centres undefined) | -5.99%
O=C(c1cscn1)N1C[C@H]2CCCC(OCc3cccnc3)[C@H]2C1 (some centres undefined) | -2.55%
CSc1cccc(CNC(=O)C2CC(=O)N(CCN(C)C)C2)c1 (centres undefined) | -10.1%
COc1ccc(-c2noc(CN3CCOCC3C)n2)cc1OC (centres undefined) | -11.1%
OCC1CCCN1c1cc(NCCNc2ccccn2)ncn1 (centres undefined) | -4.46%
O=C(Nc1cc(F)ccc1OCC1CCCO1)c1ccccn1 (centres undefined) | 23.7%
